Screening data (PubChem BioAssay)
Cycloheximide cs – affects cycloheximide protein synthesis inhibition readout, counter-screen; max response, %; cell reporter, cycloheximide protein synthesis inhibition counterscreen; 300,000 tested, 12% active; AID 2314; in the data active = max response mostly above about 13%, no sharp cut-off; inactive = mostly below about 14%; note: read at 38.3 µM for the half of the compounds with a filed dose
MARV entry inh – Marburg virus entry inhibition; Marburg virus pseudotyped entry inhibition, cell reporter; Potency, µM (series often up to 37.8 µM), most hits filed as inhibitors; 300,000 tested, 1.8% active; AID 540276; calls by dose curve; tested in HEK293 cells
Shiga inhibitor – Shiga toxin inhibition. Vero cells, Shiga toxin protein synthesis inhibition reporter. 290,000 tested, 9.2% active. AID 2315. inhibition, % at 38.7 µM; in the data active = inhibition mostly above about 28%, no sharp cut-off; inactive = mostly below about 43%
AMA1 RON2 block – AMA1-RON2 (P. falciparum) interaction inhibition; 360,000 tested, 0.2% active; Potency, µM (titrated, usually from 58.2 µM), most hits filed as inhibitors; AlphaScreen AMA1-biotinylated RON2 peptide binding; active = well fitted inhibition curve with a large enough effect; inconclusive = small, poorly fitted or top-dose-only effect; inactive = no such curve, though single readings can be large or run the other way; note: nearly all actives have a fitted effect of over 45% in size
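AMA1 (3D7) with his tag at 25 nM final met compounds first, then biotinylated RON2 peptide at 25 nM; detection used donor plus acceptor beads, 10 µg/mL apiece, read by AlphaScreen after 30 min at room temperature.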
Lassa entry inh – inhibitors of Lassa virus binding or cell entry | Lassa virus pseudotype entry inhibition, cell reporter | Potency, µM (highest dose often 37.9 µM), hits mostly inhibitors | 300,000 tested, 1.2% active | AID 540256; calls by dose curve; tested in HEK293 cells; note: nearly all actives have a fitted effect of over 50% in size
Each line names hits and unclear results; the compound was inactive in the other large screens. The entries come from a sample that favours hits as a whole.

c1ccc2c(c1)ccc1[nH]c3c(c12)CCCC3	MARV entry inh 0.5µM, AMA1 RON2 block inconclusive, Lassa entry inh 0.63µM (no result: Cycloheximide cs, Shiga inhibitor)
COc1ccc(C2=NN3C(C2)c2ccccc2OC3c2cccs2)cc1 (centres undefined)	Cycloheximide cs 59, MARV entry inh inconclusive, Shiga inhibitor 63
O=C(CSc1ccc2ccccc2n1)c1ccc2c(c1)OCO2	Cycloheximide cs 53, Shiga inhibitor 104, Lassa entry inh inconclusive
COc1ccc(-c2nc(C#N)c(NCc3ccco3)o2)cc1	Cycloheximide cs 28, Shiga inhibitor 73 (no result: MARV entry inh, Lassa entry inh)
Cc1ccc(CNC(=O)Nc2ccc(C)cc2)cc1	Cycloheximide cs 22 (no result: MARV entry inh, Lassa entry inh)
COC(=O)c1sc(NC(=S)NC(=O)c2ccccc2Cl)nc1C	Cycloheximide cs 40, MARV entry inh inconclusive, Shiga inhibitor 65, Lassa entry inh inconclusive
CC(=O)c1ccc(NC(=O)CSc2nc(N)c3cc4c(nc3n2)CCCC4)cc1	Cycloheximide cs 37, Shiga inhibitor 66
CCc1ccc(C(=O)N/N=C/c2ccncc2)s1	Cycloheximide cs 23 (no result: MARV entry inh, Lassa entry inh)
NC(=O)CSc1nc2cc(S(=O)(=O)N3CCOCC3)ccc2o1	Lassa entry inh inconclusive (no result: Cycloheximide cs, Shiga inhibitor)
O=C(NCCS(=O)(=O)N1CCN(c2ccc(F)cc2)CC1)C12CC3CC(CC(C3)C1)C2	MARV entry inh inconclusive (no result: Cycloheximide cs, Shiga inhibitor)
CCC1Oc2ccccc2N(CC(=O)NCCC2=CCCCC2)C1=O (centres undefined)	MARV entry inh inconclusive
CC(Oc1ccc(Cl)cc1)C(=O)Nc1nccs1 (centres undefined)	Cycloheximide cs 17, Shiga inhibitor 56
O=C(c1ccco1)N1CCN(C(=O)c2ccc(COc3ccc4c(c3)CCC4)o2)CC1	MARV entry inh inconclusive, Lassa entry inh 14µM
COCCn1c(C)cc(C2=NNC(=Nc3ccc(Cl)cc3Cl)SC2)c1C	MARV entry inh inconclusive
ON=C1c2ccccc2-c2cc(Br)ccc21	none (no result: Cycloheximide cs, Shiga inhibitor)
O=C(CCCOc1ccccc1)N1CCN(c2ccc(F)cc2)CC1	Cycloheximide cs 24
CSCc1ccc(C(=O)OCc2nc3ccccc3s2)o1	MARV entry inh inconclusive (no result: Cycloheximide cs, Shiga inhibitor)
COc1cc(NC(=O)c2ccc([N+](=O)[O-])o2)ccc1NC(=O)c1ccco1	none (no result: MARV entry inh, Lassa entry inh)
O=C(O)Cc1sc(Nc2ccc(C(=O)O)cc2)nc1-c1ccccc1	MARV entry inh inconclusive (no result: Cycloheximide cs, Shiga inhibitor, AMA1 RON2 block)
Cc1cccc(N(C(=O)CCC(=O)Nc2cc(C)on2)C(C(=O)NC2CCCC2)c2ccc(C)o2)c1 (centres undefined)	Cycloheximide cs 26, Shiga inhibitor 28 (no result: MARV entry inh, Lassa entry inh)
CCc1c(C)sc2c1CCN(C(=O)Nc1ccccc1Cl)C2c1ccc(OC)cc1 (centres undefined)	none (no result: Cycloheximide cs, MARV entry inh, Shiga inhibitor, AMA1 RON2 block)
CCOc1ccc(C(=O)Nc2ccccc2N2CCCC2)cc1	Cycloheximide cs 29
C/C(=N\Nc1ccc(S(=O)(=O)Nc2ccccc2)cc1[N+](=O)[O-])c1ccncc1	none (no result: MARV entry inh, AMA1 RON2 block, Lassa entry inh)
COc1ccc(C2C=C3CNS(=O)(=O)C3CC2OC(=O)c2ccc(Cl)cc2)cc1 (centres undefined)	none (no result: MARV entry inh, AMA1 RON2 block, Lassa entry inh)
Cc1nc2c(-c3ccccc3)c(C)nn2c(N)c1-c1ccccc1	Cycloheximide cs 49.3, MARV entry inh inconclusive, Shiga inhibitor 28.6, Lassa entry inh inconclusive
CCOC(=O)C1CCN(c2ncnc3c2c(-c2ccccc2)cn3-c2ccc(Cl)cc2)CC1	none (no result: Cycloheximide cs, MARV entry inh, Shiga inhibitor, AMA1 RON2 block)
CCOc1ccccc1NC(=O)C(C)N(c1ccccc1)S(C)(=O)=O (centres undefined)	none (no result: Cycloheximide cs, Shiga inhibitor, AMA1 RON2 block)
CCCCN(C)C(=O)CN1C(=O)c2cccnc2Oc2ccc(Cl)cc21	none (no result: Cycloheximide cs, MARV entry inh, Shiga inhibitor, AMA1 RON2 block)
COCCCn1cnc2oc3nc4ccccc4nc3c2c1=O	Cycloheximide cs 37, MARV entry inh inconclusive, Shiga inhibitor 98
CCOc1ccc(CC2c3cc(OCC)c(OCC)cc3CCN2C(=O)c2cc(OC)c(OC)c(OC)c2)cc1OCC (centres undefined)	MARV entry inh inconclusive, Lassa entry inh 2.1µM
COc1ccc(/C=N/NC(=O)c2ccco2)cc1COc1ccc(F)cc1	none (no result: MARV entry inh, Lassa entry inh)
O=C(C1CCC(Cn2c(=O)c3sccc3n(Cc3ccccc3)c2=O)CC1)N1CCOCC1 (centres undefined)	none (no result: Cycloheximide cs, MARV entry inh, Shiga inhibitor, AMA1 RON2 block)
O=C(CCCC(=O)N(CC(=O)NC1CCCCC1)c1ccccc1F)Nc1ccccn1	MARV entry inh inconclusive
CCN(Cc1ccccc1)C(=O)Cn1cc(S(=O)(=O)Cc2cccc(Cl)c2)c2ccccc21	none (no result: Cycloheximide cs, MARV entry inh, Shiga inhibitor, AMA1 RON2 block)
CN(C)S(=O)(=O)c1ccc(C(=O)Nc2nnc(-c3cccs3)o2)cc1	Cycloheximide cs 19 (no result: MARV entry inh, Lassa entry inh)
COc1cccc(/C=N/Nc2nc(-c3cccnc3)nc3ccccc23)c1	Cycloheximide cs 18, Shiga inhibitor 65 (no result: MARV entry inh, Lassa entry inh)
CCCC(=O)NC(NC(=S)Nc1ccc(S(N)(=O)=O)cc1)C(Cl)(Cl)Cl (centres undefined)	none
CC(=O)NCCNc1nc2cc(-c3ccccc3CO)sc2c(=O)n1C	none (no result: Cycloheximide cs, MARV entry inh, Shiga inhibitor, Lassa entry inh)
Oc1ccc2ccccc2c1C=Nc1cc(C(F)(F)F)ccc1N1CCCC1	Shiga inhibitor 51, AMA1 RON2 block inconclusive
Nc1cccc(-c2cnc3ccccc3n2)c1	Cycloheximide cs 63.9, Shiga inhibitor 63.1 (no result: MARV entry inh, Lassa entry inh)
